Data taken from PubChem BioAssay (NCI).
The panel holds about 79,000 compounds, 15% with a hit somewhere; the sample as a whole holds those more often. Calls of active or inactive are those of the source. Cut-off read from the data, not from the text of the source: active = growth inhibition above about 70%; inactive = the rest.

Experiment: NCI Yeast Anticancer Drug Screen. Data for the mgt1 strain (AID 153)
Settings: S. cerevisiae mgt1 mutant growth inhibition; at 3.7 µM; hits give high values
Summary of the method: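 Read-out: yeast growth inhibition vs vehicle control. Strain mgt1, drawn from a panel altered in DNA damage repair or cell cycle control.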

Structure (SMILES)	growth inhibition
CCOP(=O)(OCC)C(Cc1ccccc1)N=C(c1ccccc1)c1ccccc1 (stereo not drawn)	-6% (inactive)
CCc1ncnc2cc(OCC3CO3)c(OC)cc12 (stereo not drawn)	-8% (inactive)
CCOC(=O)[C@H]1Nc2ccccc2C2c3ccccc3CC21 (stereo partly drawn)	10% (inactive)
O=CNc1ccc2c(c1)C(=O)c1ccccc1-2	5% (inactive)
CCOc1ccc2c(c1)c(CC(=O)O)cn2C	-6% (inactive)
OC1CSCCCSCCSCCCSC1	-6% (inactive)
N#Cc1c(N)[nH]c2ccc(Sc3ccccc3)cc12	-2% (inactive)
Cc1ccc(-c2ccc(Nc3c4ccccc4nc4ccccc34)cc2)cn1	-5% (inactive)
c1ccc2c(c1)NC(NC1Nc3ccccc3N1)N2	-7% (inactive)
OC(COc1cccc2ccccc12)CN1CCOCC1 (stereo not drawn)	26% (inactive)
CCC/C(Cl)=N\OC(=O)Nc1ccc(Br)cc1	16% (inactive)
COc1ccc(/C=C2\SC(=S)N(/C=C/c3nc4ccccc4[nH]c3=O)C2=O)cc1OC	3% (inactive)
O=C(NNc1ccnc2cc(Cl)ccc12)/C(=C\c1ccccc1Cl)NC(=O)c1ccccc1	23% (inactive)
CSC1=NNC(SC)=NN1	14% (inactive)
Cc1c(C2=C(Br)C(=O)N(C)C2=O)c(=O)n(C)c(=O)n1C	0% (inactive)
NCCNc1ccc(NCCN)c2c1C(=O)c1c(O)ccc(O)c1C2=O	-21% (inactive)
Cn1c(=O)c(-c2ccccc2)c(N=[N+]=[N-])c2ccccc21	0% (inactive)
CCCCCCCCCCCCCCCCCCOCC(O)COP(=O)(O)OCC1OC(n2cc(F)c(=O)[nH]c2=O)CC1O (stereo not drawn)	25% (inactive)
